The text below walks through data of PubChem BioAssay (NCI).

SMILES strings stand for the structures. The panel holds about 83,000 compounds, 20% with a hit somewhere; the sample as a whole holds those more often.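 Cells were grown in 96-well plates and exposed to the test compound at a single concentration for 48 hours; results are reported as percent growth, with values below 10 considered active.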 Values without a mark were called inactive. Calls of active or inactive are those of the source.

Holding throughout (assay): NCI-60 one-dose screen, 48 h (100 = growth as untreated, 0 = no growth, -100 = all killed)
Holding throughout (details): 10 µM unless noted

For test [1], the system named is DU-145 prostate.
Test [2] deals with K-562 leukemia.
Test [3] concerns MDA-MB-231 breast.
For test [4], the system named is RXF 393 renal.
In test [5] the test system is SF-268 CNS.
The subject of test [6] is SF-539 CNS.
The subject of test [7] is UACC-257 melanoma.
Test [8] concerns M14 melanoma.
Test [9] has as its system HCT-15 colon.
Test [10] relates to HT29 colon.
The subject of test [11] is SNB-75 CNS.
The test system of test [12] is SNB-19 CNS.
Test [13] relates to U251 CNS.
Test [14] has as its system PC-3 prostate.
Test [15] has as its system SK-MEL-5 melanoma.
Test [16] relates to UACC-62 melanoma.
The subject of test [17] is LOX IMVI melanoma.
Test [18] relates to SK-MEL-28 melanoma.
In test [19] the test system is SF-295 CNS.
Test [20] relates to MALME-3M melanoma.

Take `COc1ccc(Nc2ncccc2C(=O)NCc2cn(Cc3cc(OC)cc(OC)c3)nn2)cc1`: the growth is 95.2% in [1]; 84.3% in [2]; 105% in [3]; 96.1% in test [4]; 87.2% in test [5]; 90.3% in [6]. Besides, the growth in test [7] was 98.1%; in [8] it was 98.7%; in test [9], 104%; in [10], 97.8%; in test [11], 81.7%; in test [12] it was 106%. The growth in [13] is 98.6%; in test [14], 90.9%; in test [15], 97.6%; in test [16] it was 97.1%; in test [17], 96.5%; in [18], 113%.
For the molecule `O=C1OCC2=C1C(c1cccc(Br)c1)c1cc3c(cc1N2CCO)OCCO3` (configuration not stated), the growth was -30.9% (active) in test [1]; 17.5% in [2]; -21.5% (active) in [3]; 38.2% in [4]; 19% in test [5]; -4.99% (active) in test [19]. In addition, the growth in [6] is 0.257% (active); in [7], 49%; in test [8], 14.6%; in test [9] it was 13.9%; in test [10], 2.11% (active); in test [11], 28.5%. Further, the growth in [12] is 31.6%; in test [13], 6.01% (active); in test [14], 25.4%; in test [15], 1.61% (active); in [16], 27.3%; in [17], 23.5%. Also, in test [18], the growth is 51.7%.
As for `O=C(Nc1ccccc1Cl)Oc1ccc2ccccc2c1`, the growth was 107% in [1]; 85.3% in test [2]; 88.7% in test [3]; 99.6% in test [4]; 101% in test [5]; 92.5% in test [6]. In addition, the growth in [7] is 93.5%; in [8] it was 101%; in test [9], 99.2%; in [10] it was 98.9%; in test [11], 83.7%; in [12] it was 98.3%. In addition, the growth in test [13] was 103%; in test [14] it was 102%; in [15], 110%; in test [16], 91.8%; in test [17], 95.1%; in test [18], 106%.
In the case of `Cc1ccccc1CNc1ncnc2[nH]ncc12`, the growth in test [1] was 103%; in test [2], 46.8%; in [20], 114%; in [3], 106%; in [5] it was 95.4%; in test [19], 84.3%. Also, the growth in test [6] is 97.6%; in [7] it was 107%; in test [8] it was 103%; in [9], 108%; in test [10], 103%; in test [11] it was 94.8%. The growth in [12] is 95.5%; in [13], 99.8%; in [14], 311%; in [15], 106%; in test [16] it was 97.8%; in test [17] it was 95%. In addition, in test [18], the growth was 136%.
As for `Fc1ccc2nc(-c3ccc(-c4noc(-c5ccc(Cl)cc5)n4)cc3)[nH]c2c1`, the growth is 98.5% in test [1]; 92.5% in [2]; 106% in [3]; 110% in test [4]; 105% in [5]; 100% in [6]. Besides, the growth in [7] is 101%; in test [8], 107%; in test [9], 109%; in test [10], 103%; in test [11] it was 110%; in test [12], 110%. For the same molecule, the growth is 103% in [13]; 102% in [14]; 104% in test [15]; 113% in test [16]; 104% in test [17]; 128% in test [18].
`Cc1cc(O)ccc1C1=NN(c2ccc(S(N)(=O)=O)cc2)C(=O)CC1`: the growth in test [1] was 89.9%; in test [2], 15.7%; in [20] it was 45.3%; in [3] it was 73.8%; in [5] it was 68.5%; in test [19] it was 30.4%. Besides, the growth in test [6] is 45.1%; in test [7], 59.7%; in test [8], 29.7%; in test [9] it was 35.2%; in test [10] it was 11.2%; in test [11], 63%. The growth in test [12] was 82.3%; in test [13] it was 53%; in test [14], 50.7%; in test [15], 25.2%; in test [16], 27.2%; in test [17], 63%. In addition, the growth in test [18] was 58%.
Consider `Oc1ccc(-c2cnc(-c3ccccc3)[nH]2)c(O)c1`, for which the growth in [1] is 157%; in test [2], 94.7%; in test [20] it was 76.5%; in test [3] it was 92.1%; in [5], 100%; in test [6], 107%. The growth in [7] is -22.6% (active); in test [8], 119%; in [9], 107%; in test [10], 120%; in test [11], 94.2%; in [13], 110%. Further, the growth in [14] is 100%; in [15], 105%; in [16] it was 85.6%; in [17] it was 105%; in test [18], 105%.
For the molecule `COc1cc(C2C=C(C)N=C3SC=NN32)cc(OC)c1OC` (configuration not stated), the growth was 115% in [1]; 108% in [2]; 104% in test [3]; 113% in [4]; 111% in [5]; 107% in test [19]. Further, the growth was 99.1% in [6]; 94.8% in test [7]; 109% in test [8]; 106% in test [9]; 101% in [10]; 105% in test [11]. In addition, the growth was 95.9% in test [12]; 93.5% in [13]; 72.7% in test [14]; 103% in [15]; 100% in [16]; 95.8% in test [17]. Further, in [18], the growth is 100%.
